About 83,000 compounds went through this panel and 20% of them were active in at least one assay; those are over-represented in the sample as a whole.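 In brief: 96-well plates, 48 h treatment, single concentration, percent growth endpoint.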 Activity calls are given as the source filed them.
Test system: SN12C renal
Assay: NCI-60 one-dose screen, 48 h (100 = growth as untreated, 0 = no growth, -100 = all killed)
Conditions: 10 µM unless noted
Protocol: Growth inhibition of the SN12C human tumor cell line is measured as a screen for anti-cancer activity. Cells are grown in 96 well plates and exposed to the test compound for 48 hours. Compounds are tested at a single concentration, which is 10^-5 M for most compounds. The reported endpoint is percent growth (GI% or GIPRCNT), where numbers from 0 - 100% represent growth inhibition, and numbers from -100% - 0 represent cell death. For example, a value of 40 represents 60% growth inhibition. A value of 0 means no net growth occurred over the course of the experiment. A value of -40 indicates 40% of cells at the beginning of the experiment died by the end of the experiment. A value of -100 means all cells are dead at the end of the experiment.
NCI-60 Human Tumor Cell Lines Screen was performed using the standard one-dose NCI protocol, which is described in more detail at https://dtp.cancer.gov/discovery_development/nci-60/default.htm.
Compounds with GIPRCNT values below 10 were considered active. Activity score was based on GIPRCNT using the following formula: […]
Score is 0 for GIPRCNT values of 100 or above, 50 for GIPRCNT values of 0, and 100 for GIPRCNT values of -100.

SMILES | growth
COc1ccc2nc3cc(Cl)ccc3c(Nc3ccc(O)cc3)c2c1 | 67.2% (inactive)
COc1cc(OC)c(/C=C/C(=O)c2c(N)cc(OC)cc2OC)c(OC)c1 | 37% (inactive)
CC1(C)C(=O)/C(=C\c2cccnc2)C[C@]2(C)[C@H]3CC[C@@H]4[C@H]5[C@H](C(=O)/C=C/c6cccnc6)CC[C@]5(C(=O)O)CC[C@@]4(C)[C@]3(C)CC[C@@H]12 | -29.4% [100 µM] (active)
COc1ccc(C(=O)CSc2nnc(-c3cc(-c4ccccc4)nc4ccccc34)o2)cc1 | 97.3% (inactive)
Cc1ccc(N)c(O)c1 | 115% (inactive)
O=c1[nH]cnc2c1ccn2C1OC(CO)C(O)C1O (stereo not given) | 63.1% (inactive)
NS(=O)(=O)c1ccc(CCN2C(=O)/C(=C\c3ccccc3)C=C2c2ccc(Cl)cc2)cc1 | 90.6% (inactive)
CCN(CC)CCCC(C)Nc1c2ccc(C)cc2nc2ccc(OC)cc12 (stereo not given) | 43.3% (inactive)
Clc1ccc(N2CCN(CCCN3CCN(c4cccc(Cl)c4)CC3)CC2)cc1 | 64.2% (inactive)
COc1cc(NN=C(c2ccc(O)cc2)c2ccc(O)cc2)c([N+](=O)[O-])cc1[N+](=O)[O-] | 90.5% (inactive)
Cc1cc(N2CCCCCC2)nc(N2CCN(CC(=O)Nc3ccc4c(ccn4Cc4ccccc4)c3)CC2)n1 | 57.1% (inactive)
Cc1ncc(C(=O)Nc2ccc(CN3CCN(C)CC3)c(C(F)(F)F)c2)cc1C#Cc1c(N)ncc2ccc(C#N)cc12 | 32.9% (inactive)
COC(=O)C(=Cc1ccccc1[N+](=O)[O-])C(=O)OC | 51.1% (inactive)
C=C(C)[C@@H]1CC[C@]2(C(N)=O)CC[C@]3(C)[C@H](CC[C@@H]4[C@@]5(C)C/C(=C/c6cccnc6)C(=O)C(C)(C)[C@@H]5CC[C@]43C)[C@@H]12 | 18.5% [100 µM] (inactive)
CC(=O)Nc1ccc2nc3ccc(NC(C)=O)cc3[n+](-c3ccccc3)c2c1 | 104% (inactive)
CCCOc1ccc(-c2nc(-c3ccc(N)cc3)cs2)cc1 | 95.2% (inactive)
O=C(NNc1ccc(-c2ccccc2)nn1)c1ccc(F)cc1 | 95.1% (inactive)
Cc1ccc(-c2cc(-c3ccc(C)cc3)nc(NCCNc3ccnc4cc(Cl)ccc34)n2)cc1 | -88.3% (active)
COC(=O)[C@]12CCC(C)(C)C[C@H]1C1=CC[C@@H]3[C@@]4(C)C/C(=C/c5cccnc5)C(=O)C(C)(C)[C@@H]4CC[C@@]3(C)[C@]1(C)CC2 | -51.4% [100 µM] (active)
O=C(O)CSCc1nnc2n(Cc3ccccc3)c(=O)c3c4c(sc3n12)CCCC4 | 96% (inactive)

SMILES | growth
COc1ccc(C2CC(c3cc(OC)c(OC)c(OC)c3)=NN2C(C)=O)cc1OCC(=O)Nc1nc2ccc(C(F)(F)F)cc2s1 (stereo not given) | 63% (inactive)
Cc1cccc(C[C@H](NC(=O)Nc2ccc(Cl)cc2F)C(=O)N[C@@H]2C(=O)N3C[C@H](O)C[C@H]3C(=O)N3CCCC[C@H]3C(=O)N[C@@H](C)C(=O)N3C[C@H](C)C[C@H]3C(=O)O[C@H]2C)c1 | 9.57% (active)
COc1ccc(C(C(=O)O)c2ccc(OC)cc2)cc1 | 121% (inactive)
CN(C)c1cc(NN=C(c2ccc(O)cc2)c2ccc(O)cc2)c([N+](=O)[O-])cc1[N+](=O)[O-] | 93.8% (inactive)
CCOC(=O)c1cc(C#N)n2ncc3ccccc3c12 | 95.3% (inactive)
COc1cc(C)cc2oc3oc(=N)c(C(=O)c4ccccc4)cc3c(=O)c12 | 101% (inactive)
CC(C)c1ccc(C(=O)Nc2nc3ccc(O)cc3s2)cc1 | 39.4% (inactive)
CCOC(=O)c1cnc2ccc(Br)cc2c1Nc1cccc(S(N)(=O)=O)c1 | 97.3% (inactive)
Cc1ccc(S(=O)(=O)n2cc(C(=O)C(=O)N3CCCCC3)c3ccccc32)cc1 | 85.3% (inactive)
O=c1[nH]c2cc(Cl)c(Cl)cc2n2cc3ncccc3c12 | 83% (inactive)
[2H]C1([2H])CCN(C(=O)C2CC2)c2cc(NS(=O)(=O)c3ccc(-c4cccc(C(N)=O)c4)cc3)ccc21 | 43.7% (inactive)
CC(=O)CC(=O)SC1=NCCS1 | 108% (inactive)
Oc1ccc(N=Nc2nccs2)c(O)c1 | 73.7% (inactive)
CCOC(=O)C1=C(C(=O)c2ccc(Br)cc2)C(c2ccc(Br)cc2)NC(=S)N1 (stereo not given) | 98.3% (inactive)
CCCCC1COc2cccc3c2N1C=C/C3=C\C(=O)n1ccc2ccccc21 (stereo not given) | 94.7% (inactive)
N#Cc1c(Cl)nc(SCC2CO2)nc1-c1ccccc1 (stereo not given) | 95.9% (inactive)
Cc1ccc(Oc2c(/C=N/NC(=O)Cn3c(=O)sc4ccccc43)c(C)nn2-c2ccccc2)cc1 | 29.5% (inactive)
C[C@H]1[C@H](C)CC[C@]2(COC(=O)CCC(=O)O)CC[C@]3(C)C(=CC[C@@H]4[C@@]5(C)CCCNC(C)(C)[C@@H]5CC[C@]43C)[C@H]12 | 65% [100 µM] (inactive)
O=C(N=c1n(-c2ccccc2)nc2n1CCN2C1=NCCN1C(=O)c1ccc(Cl)cc1)c1ccc(Cl)cc1 | 80.8% (inactive)
COc1ccc(-c2c(C)nn3c(NCCN4CCOCC4)cc(C)nc23)cc1OC | 100% (inactive)
